Measured values from PubChem BioAssay AID1159580 (chemical genetic matrix, 2015).
“And” between values parts separate entries of the source, which are not always exact repeats. Equal entries are not always repeated. About 2,000 (36%) of roughly 5,500 compounds were called active. Another 18% or so got no clear call; they are omitted. Cut-off read from the data, not from the text of the source: active = normalized growth mostly below about 0.91 (no sharp cut-off); inconclusive = no clear call, values can overlap the other calls; inactive = mostly above about 0.92. Some of the results follow.

Assay: chemical genetic growth profiling, strain panel (AID 1159580);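 note: tested at 20 µM; growth read once vehicle control cultures reached saturation at 30 °C; 1 = growth at the plate median or of vehicle wells; lower values mean less growth of the strain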
Settings: S. cerevisiae deletion strains, growth OD

Measured: normalized growth

CC(C[N+](C)(C)C)OC(N)=O (centres undefined)
inactive: locus YAL013W, strain DEP1, stronger effect = lower value 0.991 | locus YAL021C, strain ccr4, stronger effect = lower value 1.05 | locus YAL026C, strain drs2, stronger effect = lower value 1.03 | locus YAL030W, strain snc1, stronger effect = lower value 1.02 | locus YAL040C, strain CLN3, stronger effect = lower value 1 | locus YBL061C, strain skt5, stronger effect = lower value 1.03 | locus YBR009C, strain hhf1, stronger effect = lower value 1.01 | locus YBR021W, strain FUR4, stronger effect = lower value 1.01 | locus YBR023C, strain chs3, stronger effect = lower value 1.03 | locus YBR171W, strain sec66, stronger effect = lower value 1.05 | locus YBR229C, strain ROT2, stronger effect = lower value 0.994 | locus YBR231C, strain swc5, stronger effect = lower value 1.01 | locus YBR279W, strain paf1, stronger effect = lower value 1.03 | locus YCL011C, strain gbp2, stronger effect = lower value 1.01 | locus YCL016C, strain dcc1, stronger effect = lower value 1.03 | locus YCL029C, strain bik1, stronger effect = lower value 0.988 | locus YCL061C, strain MRC1 (second series), stronger effect = lower value 1 | locus YCL061C, strain MRC1, stronger effect = lower value 1.01 | locus YCL069W, strain vba3, stronger effect = lower value 1.03 | locus YCR088W, strain abp1, stronger effect = lower value 1.03 | locus YDL005C, strain med2, stronger effect = lower value 1.01 | locus YDL035C, strain GPR1, stronger effect = lower value 1.04 | locus YDL040C, strain nat1, stronger effect = lower value 1.02 | locus YDL074C, strain BRE1, stronger effect = lower value 0.947 | locus YDL101C, strain DUN1, stronger effect = lower value 0.976 | locus YDL185W, strain tfp1, stronger effect = lower value 0.981 | locus YDL192W, strain arf1, stronger effect = lower value 0.983 | locus YDR001C, strain nth1, stronger effect = lower value 1.03 | locus YDR069C, strain doa4, stronger effect = lower value 1.01 | locus YDR101C, strain arx1, stronger effect = lower value 0.991 | locus YDR137W, strain rgp1, stronger effect = lower value 1.04 | locus YDR150W, strain NUM1, stronger effect = lower value 1.01 | locus YDR159W, strain sac3, stronger effect = lower value 0.982 | locus YDR162C, strain NBP2, stronger effect = lower value 1.02 | locus YDR195W, strain ref2 1 | locus YDR297W, strain sur2, stronger effect = lower value 1.02 | locus YDR318W, strain mcm21, stronger effect = lower value 0.985 | locus YDR334W, strain swr1, stronger effect = lower value 1.03 | locus YDR335W, strain msn5, stronger effect = lower value 1.03 | locus YDR363W, strain ESC2, stronger effect = lower value 0.974 | locus YDR388W, stronger effect = lower value 0.992 | locus YDR392W, strain spt3, stronger effect = lower value 0.962 | locus YDR502C, strain sam2, stronger effect = lower value 0.991 | locus YEL003W, strain gim4, stronger effect = lower value 1.01 | locus YEL037C, strain rad23, stronger effect = lower value 1.04 | locus YEL061C, strain CIN8 (second series), stronger effect = lower value 1.03 | locus YEL061C, strain CIN8, stronger effect = lower value 0.995 | locus YER002W, strain NOP16, stronger effect = lower value 1.02 | locus YER015W, strain faa2, stronger effect = lower value 1.02 | locus YER016W, strain bim1, stronger effect = lower value 1.02 | locus YER110C, stronger effect = lower value 0.972 | locus YER111C, strain swi4, stronger effect = lower value 1.04 | locus YER155C, strain BEM2 (second series), stronger effect = lower value 0.998 | locus YER155C, strain BEM2, stronger effect = lower value 0.986 | locus YER167W, strain BCK2, stronger effect = lower value 1.01 | locus YFR010W, strain ubp6, stronger effect = lower value 1.02 | locus YGL078C, strain dbp3, stronger effect = lower value 0.982 | locus YGL086W, strain mad1, stronger effect = lower value 0.984 | locus YGL167C, strain pmr1, stronger effect = lower value 1.04 | locus YGL173C, strain kem1, stronger effect = lower value 1.01 | locus YGL227W, strain vid30, stronger effect = lower value 1.02 | locus YGL240W, strain doc1, stronger effect = lower value 1.01 | locus YGL248W, strain PDE1, stronger effect = lower value 0.987 | locus YGL253W, strain hxk2, stronger effect = lower value 1.02 | locus YGR078C, strain PAC10, stronger effect = lower value 0.986 and 0.968 | locus YGR135W, strain pre9, stronger effect = lower value 0.987 | locus YGR229C, strain SMI1, stronger effect = lower value 1.03 | locus YGR252W, strain gcn5, stronger effect = lower value 1.04 | locus YHR013C, strain ard1, stronger effect = lower value 1.03 | locus YHR027C, strain rpn1, stronger effect = lower value 1.03 | locus YHR030C, strain SLT2, stronger effect = lower value 0.991 and 0.986 | locus YHR079C, strain IRE1 (second series), stronger effect = lower value 0.975 | locus YHR079C, strain IRE1, stronger effect = lower value 0.976 | locus YHR094C, strain hxt1, stronger effect = lower value 0.982 | locus YHR129C, strain ARP1, stronger effect = lower value 0.988 | locus YHR142W, strain chs7, stronger effect = lower value 1.04 | locus YHR200W, strain rpn10, stronger effect = lower value 0.987 | locus YIL066C, strain RNR3, stronger effect = lower value 1.01 | locus YIL073C, strain SPO22, stronger effect = lower value 1.04 | locus YIL125W, strain kgd1, stronger effect = lower value 0.979 | locus YIR030C, strain dcg1, stronger effect = lower value 0.976 | locus YJL092W, strain hpr5, stronger effect = lower value 1.02 | locus YJL095W, strain BCK1 (second series), stronger effect = lower value 1.05 | locus YJL095W, strain BCK1, stronger effect = lower value 0.985 and 0.982 | locus YJL115W, strain asf1, stronger effect = lower value 1.04 | locus YJL129C, strain trk1, stronger effect = lower value 1.04 | locus YJL134W, strain LCB3, stronger effect = lower value 0.989 | locus YJL154C, strain vps35, stronger effect = lower value 1.03 | locus YJL164C, strain tpk1, stronger effect = lower value 1.03 | locus YJL166W, strain qcr8, stronger effect = lower value 1.01 | locus YJL168C, strain set2, stronger effect = lower value 0.981 | locus YJL187C, strain SWE1 (second series), stronger effect = lower value 0.987 | locus YJL187C, strain SWE1, stronger effect = lower value 1.03 | locus YJR043C, strain POL32, stronger effect = lower value 1.05
